This is an account of results in PubChem BioAssay (Tox21).

SMILES strings stand for the structures. Results filed as inconclusive are left out. Unmarked numbers belong to inactive results. The source made the active and inactive calls. Calls come from the whole dose curve; as a rule, active = well fitted inhibition curve with a large enough effect in the repeat runs; inconclusive = weak or mixed curves; inactive = no such curve, though single readings can be large or run the other way.
% is set by controls: 0 for no effect and ±100 for the full control effect; potency is the fitted concentration of half-maximal effect.

Cytochrome P450 2C19 (Homo sapiens), sequence (P33261 whole entry, looked up): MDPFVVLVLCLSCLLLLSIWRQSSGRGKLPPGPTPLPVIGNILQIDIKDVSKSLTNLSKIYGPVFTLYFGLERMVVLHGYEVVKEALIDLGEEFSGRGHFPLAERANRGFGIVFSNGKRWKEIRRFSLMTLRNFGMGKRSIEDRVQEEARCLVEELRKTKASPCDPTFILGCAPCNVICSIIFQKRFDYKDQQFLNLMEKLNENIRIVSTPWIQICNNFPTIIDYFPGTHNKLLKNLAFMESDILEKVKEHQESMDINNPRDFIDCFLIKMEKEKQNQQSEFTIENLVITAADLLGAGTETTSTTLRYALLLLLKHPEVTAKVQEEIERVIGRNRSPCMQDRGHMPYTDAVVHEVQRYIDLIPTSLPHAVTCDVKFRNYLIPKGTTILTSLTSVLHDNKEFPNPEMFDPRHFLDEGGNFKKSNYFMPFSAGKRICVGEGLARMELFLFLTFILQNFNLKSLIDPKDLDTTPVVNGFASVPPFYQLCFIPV

For this assay, the target named is Cytochrome P450 2C19 (Homo sapiens) (UniProt P33261). Put plainly: Cytochrome P450 Family 2 Subfamily C Member 19 (CYP2C19) small molecule antagonists: luciferase reporter qHTS assay (AID 1671197). Note: nearly all actives have a fitted effect of over 65% in size. The following applies: P450-Glo CYP2C19 enzyme, luciferin luminescence, 1 h; series mostly up to 115 µM. From the text:
National Center for Advancing Translational Sciences [NCATS]
U.S. Environmental Protection Agency [EPA]
National Institutes of Environmental Health Sciences [NIEHS]
National Toxicology Program [NTP]
U.S. Food and Drug Administration [FDA]
Cytochrome P450 (CYP) enzymes are membrane-bound hemeproteins that play a key role in metabolism of drugs and xenobiotics. Evaluation of the effect of chemicals on CYP isozymes is useful to minimize the adverse drug reactions and toxicities in drug development process. Tox21 chemicals were tested for their effect on CYP enzyme activities by using P450-Glo (TM) screening systems (Promega Corporation, Madison, WI). These systems provide a luminescent method containing proluciferin substrates and are converted to luciferin products by CYP isozymes. The luciferin products formed are detected with a luciferin detection reagent, and the amount of light produced is proportional to CYP activity. P450-Glo (TM) CYP2C19 screening system (Catalog. No. V9880) was used to detect the compounds that interfere in CYP2C19 activity. The positive control compound used for CYP2C19 assay is ketoconazole (Sigma-Aldrich, St. Louis, MO).
Tox21 Assay Protocol Summary:
Two ul of enzyme-substrate mix was dispensed into medium binding white/solid 1536-well plates (Greiner Bio-One North America Inc., Monroe, NC) using a BioRaptr Flying Reagent Dispenser (FRD, Beckman Coulter, Brea, CA). Compounds dissolved in DMSO and positive control (ketoconazole) were transferred to the assay plates at 23 nl using a Pintool station (Wako, San Diego, CA). The assay plates were incubated at room temperature for 10 min. Then 2 ul of NADPH regeneration solution was added to each well of the assay plates using an FRD and incubated at 37C for 1 h. The reaction was stopped by adding 4 ul of detection reagent using an FRD and after 20 min incubation at room temperature the luminescence signal was measured using a ViewLux plate reader (Perkin Elmer, Shelton, CT). Data were expressed as relative luminescence units.
On the technique in general: In a reporter assay the amount or activity of a reporter protein is the signal.
In the case of `O=S(=O)(c1ccc(OCc2ccccc2)cc1)c1ccccc1O`, the Potency is 6.33 µM (active). The same measure, in the same setting: as for `C=C(C)CCO`, the entry is “inactive”; as for `N#Cc1ccc(C/C(=N/NC(=O)Nc2ccc(OC(F)(F)F)cc2)c2cccc(C(F)(F)F)c2)cc1`, 12.6 µM (active).

For `CCCCCCCCCCCCCCCCC(C(=O)O)C(O)(CC(=O)O)C(=O)O` (stereo not given), the Potency entry was “inactive”. On the same count and under the same terms, as for `CC1(C)[C@H]2CC[C@]1(C)C(=O)C2`, the entry is “inactive”; as for `CN1CCN(C)CC1`, “inactive”. On to `C=Cc1ccc(O)c(OC)c1`, for which the Potency was 79.6 µM (active). Turning to `CCOC=C(C(=O)OCC)C(=O)OCC`, the Potency entry was “inactive”. On the same count and under the same terms, next, `NCc1ccco1`: “inactive”; `NCc1cccc(C2CCN(C(=O)c3ccc(C#Cc4ccccc4F)o3)CC2)c1`: 2 µM (active). `CCCCNc1ccc(NCCCC)c2c1C(=O)c1ccccc1C2=O`: the activity change, negative = inhibition was -5.26% [at 23.6 µM]. `Clc1nc(C(Cl)(Cl)Cl)c(Cl)c(Cl)c1Cl`: the Potency is 31.7 µM (active).

With `O=C(O)C[C@H](O)C[C@H](O)/C=C/c1c(C2CC2)nc2ccccc2c1-c1ccc(F)cc1`, the activity change, negative = inhibition is 11.6% [at 23.6 µM]. As for `CCN(CCC#N)c1ccc(N=Nc2ccc([N+](=O)[O-])cc2)cc1`, the Potency result was “inactive”.

As for `C=C1CC[C@H]2O[C@]2(C)CC[C@@H]2[C@@H]1CC2(C)C`, the Potency result was “inactive”. `O=[N+]([O-])c1ccc(CO)cc1`: the Potency result is “inactive”. The same measure, in the same setting: as for `Nc1c(Br)cc([N+](=O)[O-])cc1Br`, the figure is 79.6 µM (active); as for `CC(CC(C)(C)C)CC(C)(C)CC(C)(C)C` (stereo not given), “inactive”. On the same count and under the same terms, as for `CCOC(=O)C1=NN(c2ccc(Cl)cc2Cl)C(C)(C(=O)OCC)C1` (stereo not given), the figure is 2.52 µM (active); as for `COCCC(=O)OC`, “inactive”; as for `CN[C@H]1CC[C@@H](c2ccc(Cl)c(Cl)c2)c2ccc(S(N)(=O)=O)cc21`, 50.2 µM (active).

`CCOC(=O)OC(=O)OCC`: the Potency result was “inactive”. Same read-out and setting: as for `Oc1ccc(Cl)cc1C1CCCC1`, the figure is 8.94 µM (active). The same measure, in the same setting: next, `O=C1OC2(c3ccccc31)c1ccc(O)c(Br)c1Oc1c2ccc(O)c1Br`: 89.4 µM (active). As to `C=COCCCC`, the Potency result was “inactive”. On the same count and under the same terms, next, `O[Si](c1ccccc1)(c1ccccc1)c1ccccc1`: 0.502 µM (active). On the same count and under the same terms, next, `CCCCCCCC/C=C\CCCCCCCC(=O)N(CCO)CCO`: 19.9 µM (active); `Nc1ccc(Oc2cccc(Oc3ccc(N)cc3)c2)cc1`: 11.2 µM (active). Same read-out and setting: as for `Cc1ccc(C2OC[C@@H]3OC(c4ccc(C)cc4)O[C@H]([C@H](O)CO)[C@@H]3O2)cc1` (stereo not given in full), the figure is 6.33 µM (active). On to `O=c1cc[nH]cc1`, for which the Potency result is “inactive”.

With `CCc1cccc(CC)c1`, the Potency result is “inactive”. With `CN1CCN(c2ccccc2/C=C2\SCCN(c3ccc(Cl)c(Cl)c3)C2=O)CC1`, the Potency is 5.03 µM (active). Still for that read-out and setting: next, `O=C1c2ccccc2C(=O)c2c(Cl)cccc21`: 18.8 µM (active); `CSc1nnc(C(C)(C)C)c(=O)[nH]1`: “inactive”. Still for that read-out and setting: next, `O=C(NCc1ncc(C(F)(F)F)cc1Cl)c1c(Cl)cccc1Cl`: 20 µM (active); `O=c1[nH]cccc1O`: “inactive”. As for `CCSCC`, the Potency entry is “inactive”.

`O=C(c1ccccc1)c1ccc(Cl)cc1`: the Potency was 15.9 µM (active). For `CC(C)(C)C1=CC(=O)C(C(C)(C)C)=CC1=O`, the Potency is 6.92 µM (active). For the compound `Cc1cc(F)ccc1-c1cc(N2CC[C@@H](O)[C@H]2CO)ncc1N(C)C(=O)C(C)(C)c1cc(C(F)(F)F)cc(C(F)(F)F)c1`, the Potency was 27.8 µM (active).
